PPARg SRC-1 ag: agonists of human PPARgamma SRC-1 coactivator recruitment | P37231 | PPARgamma-SRC-1 coactivator recruitment biochemical assay | activation, % at 8 µM | hit rate 0.41% among 200,000 | AID 631; in the data active = activation above about 19%;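 note: 0% = DMSO and 100% = reference agonist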
PPARg SRC-3 ag: promotes SRC-3 coactivator recruitment by human PPARgamma; hit rate 0.26% among 200,000; activation, % at 8 µM; P37231; biochemical PPARgamma/SRC-3 coactivator recruitment assay; in the data active = activation above about 23%;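 note: 0% = DMSO and 100% = reference agonist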
SRC3 TRFRET art: TR-FRET artefact, counter-screen to PPARgamma/SRC-3 agonist assay | hit rate 0.39% among 99,000 | AID 1048 | PPARgamma/SRC-3 format; active compounds read high | TR-FRET ratio at 8 µM; in the data active = TR-FRET ratio above about 2000
PPARg SRC-2 ag: promotes SRC-2 coactivator recruitment by human PPARgamma. P37231. PPARgamma LBD-SRC-2 recruitment, biochemical. activation, % at 8 µM. hit rate 0.34% among 200,000. AID 1032;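 note: 0% = vehicle and 100% = reference agonist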
TR-FRET SRC-2 ct: counter-screen for PPARgamma SRC-2 recruitment agonists: TR-FRET artefact; active compounds read high; TR-FRET ratio at 8 µM; hit rate 0.4% among 200,000; in the data active = TR-FRET ratio above about 2000
SRC1 TRFRET art: TR-FRET artefact, counter-screen to PPARgamma/SRC-1 agonist assay; AID 1051; TR-FRET ratio at 8 µM; TR-FRET detection artefact counter-screen, emission ratio; active compounds read high; hit rate 0.34% among 99,000; in the data active = TR-FRET ratio above about 2300
PPARg SRC2 ag: confirmation of agonists of SRC-2 recruitment by human PPARgamma; shares compounds with PPARg SRC-3 ag; biochemical SRC-2 recruitment by PPARgamma; activation, % at 8 µM; hit rate 52% among 790; AID 1297;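 note: 0% = vehicle alone and 100% = reference agonist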
PPARg SRC1 ag: confirmation of agonists of SRC-1 recruitment by human PPARgamma. shares compounds with PPARg SRC-3 ag. PPARgamma–SRC-1 coactivator recruitment biochemical assay. activation, % at 8 µM. hit rate 43% among 790; in the data active = activation above about 20%;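 note: 0% = vehicle wells and 100% = reference agonist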
PPARg SRC3 conf: confirmation of agonists of SRC-3 recruitment by human PPARgamma. shares compounds with PPARg SRC-3 ag. biochemical PPARgamma-SRC-3 coactivator recruitment, agonist mode. activation, % at 8 µM. hit rate 29% among 790. AID 1301; in the data active = activation above about 24%;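 note: 0% = vehicle wells and 100% = reference agonist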
The depositor's hits bear a star. A selection: hits, their analogues and other compounds. The true share with any hit is near 0.84%. Cut-off read from the data, not from the text of the source, unless noted: active = activation above about 22%; inactive = the rest.

Results for N=c1c(C(=O)NCC2CCCO2)cc2c(=O)n3ccccc3nc2n1Cc1cccnc1 (stereo not drawn) ?
PPARg SRC-1 ag: 9; PPARg SRC-3 ag: 3; SRC3 TRFRET art: 1701; PPARg SRC-2 ag: 5; TR-FRET SRC-2 ct: 1820; SRC1 TRFRET art: 1929

Results for CN(C)c1ccc(N2CN=C3SCC(=O)N3C2)cc1 ?
PPARg SRC-1 ag: 50*; PPARg SRC-3 ag: 86*; PPARg SRC-2 ag: 64*; TR-FRET SRC-2 ct: 2229*; PPARg SRC2 ag: 6; PPARg SRC1 ag: 10; PPARg SRC3 conf: 3

Results for CCc1cc2ccc(C)cc2nc1SCC(=O)Nc1cc(C)on1 ?
PPARg SRC-1 ag: -2; PPARg SRC-3 ag: 1; SRC3 TRFRET art: 1470; PPARg SRC-2 ag: -2; TR-FRET SRC-2 ct: 1591; SRC1 TRFRET art: 1621

Results for O=C(N/N=C/c1ccc([N+](=O)[O-])o1)c1cc(-c2ccc(-c3ccccc3)cc2)nc2ccccc12 ?
PPARg SRC-1 ag: 7; PPARg SRC-3 ag: -3; SRC3 TRFRET art: 1306; PPARg SRC-2 ag: -4; TR-FRET SRC-2 ct: 1407; SRC1 TRFRET art: 1568

How did O=C(Cc1ccc([N+](=O)[O-])cc1)NCc1ccccn1 do in these assays?
PPARg SRC-1 ag: 0; PPARg SRC-3 ag: 4; SRC3 TRFRET art: 1459; PPARg SRC-2 ag: 6; TR-FRET SRC-2 ct: 1685; SRC1 TRFRET art: 1726

Results for COc1cc(/C=C(\C#N)C(=O)Nc2cccc3ncccc23)cc(OC)c1OC ?
PPARg SRC-1 ag: 9; PPARg SRC-3 ag: 24*; SRC3 TRFRET art: 1573; PPARg SRC-2 ag: 10; TR-FRET SRC-2 ct: 1527; SRC1 TRFRET art: 1866; PPARg SRC2 ag: 3; PPARg SRC1 ag: 10; PPARg SRC3 conf: 13

What do the screens show for `Cc1cccc(-n2c(-c3ccco3)n[nH]c2=S)c1`?
PPARg SRC-1 ag: 25*; PPARg SRC-3 ag: 23*; SRC3 TRFRET art: 2283*; PPARg SRC-2 ag: 28*; TR-FRET SRC-2 ct: 2124*; SRC1 TRFRET art: 2623*; PPARg SRC2 ag: 35*; PPARg SRC1 ag: 25*; PPARg SRC3 conf: 26*

Results for CCn1c(=O)cc(SCC(=O)Nc2ccc(C)cn2)c2ccccc21 ?
PPARg SRC-1 ag: 38*; PPARg SRC-3 ag: 25*; SRC3 TRFRET art: 3211*; PPARg SRC-2 ag: 32*; TR-FRET SRC-2 ct: 2341*; SRC1 TRFRET art: 2927*; PPARg SRC2 ag: 28*; PPARg SRC1 ag: 17; PPARg SRC3 conf: 19

How did COCCCNc1nnc(Cc2ccccc2)c2ccccc12 do in these assays?
PPARg SRC-1 ag: 6; PPARg SRC-3 ag: 2; SRC3 TRFRET art: 1742; PPARg SRC-2 ag: 3; TR-FRET SRC-2 ct: 1694; SRC1 TRFRET art: 1985

What do the screens show for `CC(C)(C)c1ccc(C(=O)NC(=S)NNC(=O)c2cccs2)cc1`?
PPARg SRC-1 ag: 9; PPARg SRC-3 ag: 26*; SRC3 TRFRET art: 1675; PPARg SRC-2 ag: 15; TR-FRET SRC-2 ct: 1584; SRC1 TRFRET art: 2055; PPARg SRC2 ag: 7; PPARg SRC1 ag: 6; PPARg SRC3 conf: 9

How did C(=N\Nc1nc2ccccc2[nH]1)/c1cccs1 do in these assays?
PPARg SRC-1 ag: 15; PPARg SRC-3 ag: 28*; PPARg SRC-2 ag: 10; TR-FRET SRC-2 ct: 1564; PPARg SRC2 ag: 10; PPARg SRC1 ag: 11; PPARg SRC3 conf: 7

Results for O=C(Cc1sc(-c2ccccc2Cl)nc1-c1ccccc1)Nc1ccc(F)cc1 ?
PPARg SRC-1 ag: 29*; PPARg SRC-3 ag: 13; PPARg SRC-2 ag: 15; TR-FRET SRC-2 ct: 2292*; PPARg SRC2 ag: 18; PPARg SRC1 ag: 7; PPARg SRC3 conf: 7

How did COc1ccc(OC)c(NC(=O)c2cccnc2Sc2ccccc2)c1 do in these assays?
PPARg SRC-1 ag: -1; PPARg SRC-3 ag: 0; SRC3 TRFRET art: 1375; PPARg SRC-2 ag: -2; TR-FRET SRC-2 ct: 1365; SRC1 TRFRET art: 1580

How did O=C(CCc1nnc(-c2ccccc2)o1)NCc1c(F)cccc1F do in these assays?
PPARg SRC-1 ag: 4; PPARg SRC-3 ag: 2; SRC3 TRFRET art: 1570; PPARg SRC-2 ag: -5; TR-FRET SRC-2 ct: 1647; SRC1 TRFRET art: 1484

High-throughput results from PubChem BioAssay.
